# From ChEMBL document CHEMBL3988442, “University of Dundee, Small-Polar-MMV Screening Library” (2021)
# For some assays here: Potency and affinity values are given separately.
# Experiments:
# Parameters in all cases: scale not given: direction of the effect not stated beside the values
# [1] = molecular target: Protein translocase subunit SecA (Escherichia coli (strain K12)) (UniProt P10408); test: Assay to Identify E. coli SecA ATPase Inhibitors; assay type: functional; details: 30 µM
# [2] = molecular target: T1, Ubiquitin-activating enzyme e1, putative (Leishmania donovani (strain BPK282A1)) (UniProt E9BSI1); test: Leishmania donovani Ubiquitin Activating Enzyme (LdE1); assay type: functional; details: 30 µM
# T1 sequence (whole entry): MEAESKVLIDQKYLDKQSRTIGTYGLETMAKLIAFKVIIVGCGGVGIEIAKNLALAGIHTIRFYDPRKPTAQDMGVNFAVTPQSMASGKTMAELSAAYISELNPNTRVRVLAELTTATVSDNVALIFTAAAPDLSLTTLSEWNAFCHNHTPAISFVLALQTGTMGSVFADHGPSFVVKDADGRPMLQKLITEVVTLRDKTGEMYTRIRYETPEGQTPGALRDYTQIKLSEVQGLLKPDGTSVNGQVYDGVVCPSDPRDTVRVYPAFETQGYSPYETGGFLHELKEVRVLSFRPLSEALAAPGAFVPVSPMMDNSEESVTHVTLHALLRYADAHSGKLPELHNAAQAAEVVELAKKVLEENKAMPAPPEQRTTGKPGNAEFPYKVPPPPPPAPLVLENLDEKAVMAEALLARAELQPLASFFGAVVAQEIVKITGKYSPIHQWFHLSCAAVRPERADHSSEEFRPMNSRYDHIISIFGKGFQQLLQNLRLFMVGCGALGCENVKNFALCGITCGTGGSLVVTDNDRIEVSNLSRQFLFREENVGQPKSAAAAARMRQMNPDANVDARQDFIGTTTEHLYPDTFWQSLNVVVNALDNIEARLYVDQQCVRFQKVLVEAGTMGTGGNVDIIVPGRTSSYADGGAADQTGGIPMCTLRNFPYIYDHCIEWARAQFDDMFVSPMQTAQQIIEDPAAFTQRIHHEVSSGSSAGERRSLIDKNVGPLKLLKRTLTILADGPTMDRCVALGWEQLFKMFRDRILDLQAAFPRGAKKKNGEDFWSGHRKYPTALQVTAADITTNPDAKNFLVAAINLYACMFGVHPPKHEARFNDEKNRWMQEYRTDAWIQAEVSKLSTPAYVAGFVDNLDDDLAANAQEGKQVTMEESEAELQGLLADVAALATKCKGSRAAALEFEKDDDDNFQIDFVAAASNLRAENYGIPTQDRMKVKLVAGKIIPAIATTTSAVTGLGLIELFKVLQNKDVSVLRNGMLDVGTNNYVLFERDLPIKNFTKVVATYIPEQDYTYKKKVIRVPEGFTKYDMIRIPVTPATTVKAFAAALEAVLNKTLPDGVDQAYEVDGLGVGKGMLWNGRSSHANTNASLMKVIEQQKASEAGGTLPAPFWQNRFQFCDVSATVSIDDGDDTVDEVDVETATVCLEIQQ
# [3] = molecular target: AMP-activated protein kinase, AMPK (Homo sapiens) (UniProt P54646+O43741+P54619+Q9UGJ0+Q9Y478+Q13131+Q9UGI9); test: AMP-dependent Kinase enzyme assay. An in vitro enzyme assay that detects ADP turnover that is directly proportional to AMPK activity. This uses naive AMPK that is activated during the assay with MK-8722; assay type: functional; details: 30 µM
# [4] = molecular target: Sialic acid-binding Ig-like lectin 9 (Homo sapiens) (UniProt Q9Y336); test: Hs-Siglec9 ALPHAscreen SOP 20170721; details: 10 µM
# Trypanosoma cruzi = test: Trypanosoma cruzi phosphomannomutase and mannose-1-phosphate guanylyltransferase assay; assay type: functional; details: 10 µM
# [5] = molecular target: T2, Arginase-2, mitochondrial (Homo sapiens) (UniProt P78540); test: in vitro enzyme assay to detect the production of urea directly proportional to the activity of Arginase II; assay type: functional; details: 33.3 µM; also: in the data most compounds retested in dose-response had high values
# T2 sequence (whole entry): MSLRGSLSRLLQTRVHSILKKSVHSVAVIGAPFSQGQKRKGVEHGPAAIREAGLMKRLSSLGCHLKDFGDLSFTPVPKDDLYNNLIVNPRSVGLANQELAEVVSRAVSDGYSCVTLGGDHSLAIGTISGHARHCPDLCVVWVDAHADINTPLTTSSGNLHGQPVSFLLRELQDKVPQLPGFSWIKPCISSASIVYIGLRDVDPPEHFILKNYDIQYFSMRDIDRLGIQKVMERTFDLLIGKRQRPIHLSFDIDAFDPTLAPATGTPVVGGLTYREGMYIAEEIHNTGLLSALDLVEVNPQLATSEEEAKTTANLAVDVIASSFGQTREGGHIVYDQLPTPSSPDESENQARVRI
# [6] = molecular target: T3, Proteasome subunit beta (Trypanosoma cruzi) (UniProt O96673); test: Trypanosoma cruzi proteasome chymotrypsin-like activity (TcProtChymo) assay.; also: in the data most compounds retested in dose-response had high values; assay type: functional; details: 9.37 µM
# T3 sequence (whole entry): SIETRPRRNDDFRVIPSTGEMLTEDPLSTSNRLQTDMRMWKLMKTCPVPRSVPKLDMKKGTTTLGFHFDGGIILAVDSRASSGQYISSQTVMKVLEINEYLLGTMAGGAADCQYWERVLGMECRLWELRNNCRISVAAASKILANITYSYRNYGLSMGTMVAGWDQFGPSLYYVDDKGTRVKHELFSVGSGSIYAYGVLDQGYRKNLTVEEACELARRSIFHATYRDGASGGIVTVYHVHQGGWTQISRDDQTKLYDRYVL
# Homo sapiens = species on record: Homo sapiens; test: To identify inhibition of the IFN signalling (Jak-Stat) pathway via expression of an eGFP reporter gene under the control of an IFN-stimulated response element (ISRE) containing MxA promoter.; assay type: functional; details: 30 µM
# [7] = molecular target: T4, Tyrosyl-tRNA synthetase, putative (Trypanosoma cruzi (strain CL Brener)) (UniProt Q4DSP6); test: Trypanosoma cruzi tyrosyl tRNA synthetase (TcYRS) _High Tyrosine SOP; assay type: functional; details: 30 µM; also: in the data most compounds retested in dose-response had high values
# T4 sequence (whole entry): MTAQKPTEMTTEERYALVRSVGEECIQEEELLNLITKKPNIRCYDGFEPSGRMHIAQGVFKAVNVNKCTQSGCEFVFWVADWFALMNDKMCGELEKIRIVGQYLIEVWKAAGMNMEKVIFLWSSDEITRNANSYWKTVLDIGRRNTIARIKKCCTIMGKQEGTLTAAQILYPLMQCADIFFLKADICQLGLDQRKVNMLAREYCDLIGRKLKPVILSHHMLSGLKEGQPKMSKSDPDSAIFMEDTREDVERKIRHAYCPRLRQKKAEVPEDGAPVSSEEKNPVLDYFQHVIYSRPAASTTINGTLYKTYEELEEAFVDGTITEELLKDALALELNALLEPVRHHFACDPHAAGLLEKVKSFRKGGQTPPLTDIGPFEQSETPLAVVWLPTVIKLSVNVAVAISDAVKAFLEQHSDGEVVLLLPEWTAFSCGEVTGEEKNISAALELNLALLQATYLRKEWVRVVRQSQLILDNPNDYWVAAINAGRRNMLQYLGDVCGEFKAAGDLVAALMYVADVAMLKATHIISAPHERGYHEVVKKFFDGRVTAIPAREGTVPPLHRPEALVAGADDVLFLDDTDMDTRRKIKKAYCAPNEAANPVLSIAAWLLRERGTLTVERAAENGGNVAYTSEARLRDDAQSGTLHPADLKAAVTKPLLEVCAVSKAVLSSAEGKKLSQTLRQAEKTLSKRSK
# [8] = molecular target: T4, Tyrosyl-tRNA synthetase, putative (Trypanosoma cruzi (strain CL Brener)); test: Trypanosoma cruzi tyrosyl tRNA synthetase (TcYRS) SOP; assay type: functional; details: 30 µM
# [9] = molecular target: Chromo domain-containing protein 1 (Saccharomyces cerevisiae (strain ATCC 204508 / S288c) (Baker's yeast)) (UniProt P32657); test: ScCHD-1 Enzyme Inhibition Assay; assay type: functional; details: 30 µM; also: in the data most compounds retested in dose-response had high values
# Chromo domain-containing protein 1 (Saccharomyces cerevisiae (strain ATCC 204508 / S288c) (Baker's yeast)), sequence (P32657 whole entry, the tested form may be a part): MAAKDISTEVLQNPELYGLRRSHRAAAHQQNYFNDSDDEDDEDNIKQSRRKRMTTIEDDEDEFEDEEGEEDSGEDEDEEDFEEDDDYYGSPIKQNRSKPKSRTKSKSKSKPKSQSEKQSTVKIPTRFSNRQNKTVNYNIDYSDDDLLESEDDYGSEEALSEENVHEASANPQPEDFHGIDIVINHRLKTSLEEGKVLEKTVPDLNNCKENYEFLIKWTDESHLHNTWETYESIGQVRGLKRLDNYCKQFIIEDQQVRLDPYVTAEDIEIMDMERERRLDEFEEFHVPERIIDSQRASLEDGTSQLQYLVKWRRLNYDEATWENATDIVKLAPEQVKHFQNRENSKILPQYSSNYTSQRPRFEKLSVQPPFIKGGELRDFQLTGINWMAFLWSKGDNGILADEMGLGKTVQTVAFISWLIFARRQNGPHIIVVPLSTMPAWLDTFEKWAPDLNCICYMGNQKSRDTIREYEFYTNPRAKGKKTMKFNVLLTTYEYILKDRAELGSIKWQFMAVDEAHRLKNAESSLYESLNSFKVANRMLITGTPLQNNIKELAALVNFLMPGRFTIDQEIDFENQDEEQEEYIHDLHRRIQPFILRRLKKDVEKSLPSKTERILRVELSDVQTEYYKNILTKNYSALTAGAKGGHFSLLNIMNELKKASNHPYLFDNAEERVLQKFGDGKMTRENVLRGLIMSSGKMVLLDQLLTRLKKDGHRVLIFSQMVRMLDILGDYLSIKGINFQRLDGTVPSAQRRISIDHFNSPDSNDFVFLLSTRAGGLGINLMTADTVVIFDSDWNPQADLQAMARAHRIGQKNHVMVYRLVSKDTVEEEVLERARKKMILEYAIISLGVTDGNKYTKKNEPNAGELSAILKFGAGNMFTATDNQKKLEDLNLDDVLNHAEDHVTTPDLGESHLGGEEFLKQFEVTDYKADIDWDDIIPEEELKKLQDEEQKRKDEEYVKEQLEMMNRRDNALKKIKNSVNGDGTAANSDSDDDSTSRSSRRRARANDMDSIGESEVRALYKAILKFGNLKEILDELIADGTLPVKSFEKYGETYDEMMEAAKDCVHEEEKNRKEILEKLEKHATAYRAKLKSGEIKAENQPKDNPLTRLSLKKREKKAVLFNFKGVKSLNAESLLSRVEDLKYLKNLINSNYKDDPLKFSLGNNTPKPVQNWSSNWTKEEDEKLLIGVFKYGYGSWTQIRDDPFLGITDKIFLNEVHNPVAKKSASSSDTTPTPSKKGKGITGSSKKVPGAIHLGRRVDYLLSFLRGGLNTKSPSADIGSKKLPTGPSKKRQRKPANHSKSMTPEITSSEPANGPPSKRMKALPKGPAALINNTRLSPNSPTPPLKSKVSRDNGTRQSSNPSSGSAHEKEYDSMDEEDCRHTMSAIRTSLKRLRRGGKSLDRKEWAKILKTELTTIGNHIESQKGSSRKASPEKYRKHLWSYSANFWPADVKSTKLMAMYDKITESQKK
# Protein translocase subunit SecA (Escherichia coli (strain K12)), sequence (P10408 whole entry): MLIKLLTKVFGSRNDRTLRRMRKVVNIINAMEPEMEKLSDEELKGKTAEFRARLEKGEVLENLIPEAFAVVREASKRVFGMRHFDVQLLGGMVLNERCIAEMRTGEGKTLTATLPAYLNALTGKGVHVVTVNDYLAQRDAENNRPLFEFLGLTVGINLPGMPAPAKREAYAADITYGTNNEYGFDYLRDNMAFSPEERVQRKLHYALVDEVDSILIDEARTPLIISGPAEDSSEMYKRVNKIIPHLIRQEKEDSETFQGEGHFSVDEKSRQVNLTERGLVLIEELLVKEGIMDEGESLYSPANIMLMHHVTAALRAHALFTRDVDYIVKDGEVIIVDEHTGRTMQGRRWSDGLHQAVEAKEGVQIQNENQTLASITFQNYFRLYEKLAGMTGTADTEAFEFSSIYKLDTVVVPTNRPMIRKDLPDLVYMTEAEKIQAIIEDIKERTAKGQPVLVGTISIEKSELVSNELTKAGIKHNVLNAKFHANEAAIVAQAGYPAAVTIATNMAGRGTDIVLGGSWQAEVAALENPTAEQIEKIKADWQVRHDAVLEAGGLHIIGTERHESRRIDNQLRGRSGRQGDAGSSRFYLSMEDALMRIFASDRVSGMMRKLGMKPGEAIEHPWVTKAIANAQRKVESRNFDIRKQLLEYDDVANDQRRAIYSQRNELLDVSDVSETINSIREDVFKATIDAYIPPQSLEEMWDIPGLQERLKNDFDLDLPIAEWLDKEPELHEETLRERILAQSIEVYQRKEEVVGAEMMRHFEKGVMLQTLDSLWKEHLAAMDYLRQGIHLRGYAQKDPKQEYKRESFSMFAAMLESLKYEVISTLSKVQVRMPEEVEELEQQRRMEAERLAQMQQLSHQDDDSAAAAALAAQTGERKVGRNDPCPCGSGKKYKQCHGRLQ
# Sialic acid-binding Ig-like lectin 9 (Homo sapiens), sequence (Q9Y336 whole entry): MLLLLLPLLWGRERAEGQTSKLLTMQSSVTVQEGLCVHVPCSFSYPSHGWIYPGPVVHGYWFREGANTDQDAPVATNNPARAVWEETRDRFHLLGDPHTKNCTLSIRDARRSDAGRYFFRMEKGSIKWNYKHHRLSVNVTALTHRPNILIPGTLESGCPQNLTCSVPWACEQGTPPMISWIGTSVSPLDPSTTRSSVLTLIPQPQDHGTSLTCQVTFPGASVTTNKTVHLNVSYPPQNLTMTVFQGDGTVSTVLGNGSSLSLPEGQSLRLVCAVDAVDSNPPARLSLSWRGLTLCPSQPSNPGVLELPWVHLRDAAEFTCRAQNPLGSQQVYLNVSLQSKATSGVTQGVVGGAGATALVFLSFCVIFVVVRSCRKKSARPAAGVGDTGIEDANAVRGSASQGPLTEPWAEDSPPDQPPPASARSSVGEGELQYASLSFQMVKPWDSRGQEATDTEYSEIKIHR
SMILES,Percent Effect [1] [%],Percent Effect [2] [%],Percent Effect [3] [%],Percent Effect [4] [%],Percent Effect (Trypanosoma cruzi) [%],Percent Effect [5] [%],Percent Effect [6] [%],Percent Effect (Homo sapiens) [%],Percent Effect [7] [%],Percent Effect [8] [%],Percent Effect [9] [%]
CC(C)c1nc(C2CCCN2CCc2ccncc2)no1 (configuration not stated),-3.81,0,6.93,-0.839,-2.25,-0.356,13,27,2.91,-4.88,-0.507
O=C(NCCNc1ncccn1)c1ccc(-c2ccco2)[nH]c1=O,-5.27,27,-6.43,9.97,1.23,-11.6,15.9,6.48,8.37,23.5,-11.4
O=C(Cn1ccnc1)N1C[C@@H]2CC[C@H](Oc3ccccc3Cl)[C@@H]2C1,-7.33,-4.05,13.2,1.9,0.198,-3.94,-1.09,31.6,0,-1.3,1.94
Cc1nc(COCc2cnc3n2CCN(CC2CCC2)C3C)cs1 (configuration not stated),-1.98,-2.67,-6.08,4.28,8.11,-56.8,12.7,-20.7,-1.04,7.5,-4.06
CN1CCN(C(=O)c2cnc3c(cnn3C3CCCC3)c2)CC1,-5.03,12.7,-2.67,-0.596,8.78,5.7,1.72,-7.07,5.42,16.5,-5.9
Cn1cccc1C(=O)N1CCn2cc(CNC(=O)CC3CC3)nc2C1,-2.92,13.3,10.1,-5.14,4.13,-0.233,6.61,0.949,8.51,16.7,-6.08
COC1CCN(C(=O)c2c(Cl)c3ccccc3n2C)CC1,-5.47,5.33,0.805,8.11,3.41,5.21,16.2,-7.49,3.83,11.1,-5
O=C(Nc1cccc(CNCc2csc(Br)c2)c1)C1CC1,-8.41,23.7,-5.54,-1.24,5.32,2.16,7.19,37.8,3.45,25.9,-8.55
O=C1NCC2(CCCN(Cc3ccccc3F)C2)Oc2ccccc21 (configuration not stated),1.88,12.2,9.79,-6.32,-2.77,5.34,9.52,9.51,3.23,9.09,-14.2
Cc1ccn(-c2ccc(C(=O)N3CCCC(n4ccnc4)C3)cc2)n1 (configuration not stated),1.74,-2.53,4.22,-1.83,1.6,2.66,-2.21,1.73,4.43,-3.8,-1.63
CCn1cc(NC(=O)NCC(C)O)cn1 (configuration not stated),-0.762,17.7,-8.6,-3.54,-0.85,4.18,5.65,1.36,8.37,-24.1,-7.2
CCn1cc2c(n1)CN(Cc1ccncc1)CC2COCC1CC1 (configuration not stated),-3.54,10.7,12.3,6.03,-1.97,-0.699,10.7,4.31,6.38,11.5,-6.9
COCC(=O)NCc1cc(=O)n2c(n1)CN(Cc1ccsc1)CCC2,-5.93,8.11,3.64,-0.625,-2.83,6.05,17.9,-15.7,2.16,5.13,2.68
CN1CCOC(CN(C(=O)Cc2ccccc2F)c2nccs2)C1 (configuration not stated),-1.47,0,-3.71,11.3,8.82,-2.03,-0.539,1.86,1.98,6.1,5.97
c1ncn(CC2CCCN(Cc3nc(C4CC4)no3)C2)n1 (configuration not stated),-5.67,10.1,-7.43,8.58,8.59,-4.56,-3.36,-5.79,6.4,13.9,-1.7
CNc1nc(CNC(=O)Nc2cccc(F)c2C)cs1,-0.623,-2.63,-1.93,5.4,-1.32,1.15,5.18,8.24,1.47,-2.44,5.82
COc1ncccc1C(=O)N1CCC(c2nnc(C3CC3)o2)CC1,-1.83,10.4,11.3,3.07,-5.82,16.1,9.75,-6.69,4.23,11.5,-9.2
CN(C)c1ncc(CN2CCC(c3nnsc3S(C)(=O)=O)CC2)cn1,-2.31,-1.35,11.6,-0.17,-3.36,0.232,4.37,12.1,3.23,1.3,-9.61
O=C(NCC1CC1)C1CN(C(=O)c2cccnc2)CC12CCOCC2 (configuration not stated),-0.919,13,2.21,6.47,-0.296,-0.645,13.6,18.6,5.29,14.1,-4.19
CCOc1ncccc1C(=O)N(C)Cc1ncc(C)c(OC)c1C,-0.0989,13,5.97,-3.9,-3.23,6.95,12.5,27.5,5.71,18.8,-14.4
CC(C)NC(=O)[C@@H]1CCO[C@@H]2CCN(c3ncccn3)C[C@H]21,-6.07,16,-1.13,0.524,0.579,-45,4.1,-11,8.33,10,-7.2
Cc1cn2c(n1)CCC(NC(=O)CCC(F)(F)F)C2 (configuration not stated),-7.86,-7.89,-7.17,16.2,5.51,0.36,3.64,-6.31,3.45,16.1,-6.39
